# Measurements as given in PubChem BioAssay (NCATS).
# Several values for one entry are separate records, joined by “and”; a condition that tells them apart may be missing. Equal entries are not always repeated. Records with an inconclusive call do not appear. Where a call stands in place of a potency, no number is given. Activity calls are given as the source filed them. Unless noted, calls follow the shape of the dose curve; as a rule, active = well fitted curve in the direction sought with a large enough effect; inconclusive = small, poorly fitted or top-dose-only effect, or another doubt; inactive = no such curve, though single readings can be large; an effect the other way counts as inactive or inconclusive.
# What was measured:
# [1] = qHTS to identify inhibitors of the type 1 interferon - major histocompatibility complex class I in skeletal muscle: primary screen against the NCATS LOPAC collection (AID 1347405);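 also: human myoblasts with HiBiT tag on endogenous HLA-B stimulated by IFN-beta; lytic HiBiT luminescence reporting HLA-B protein level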; also: potency is read from the fitted curve at half-maximal effect
# Procedure, shortened: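 First, engineered myoblasts carrying HLA-B-HiBiT were seeded in medium lacking dexamethasone with 4 ng/ml IFN-beta. After 1 hr, compounds were pinned in (top 46 uM final, 7 points). After 24 hrs at 37 C, luminescence was measured following 10 min lysis.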
# [2] = qHTS to identify inhibitors of the type 1 interferon - major histocompatibility complex class I in skeletal muscle: primary screen against the NCATS Pharmaceutical Collection (AID 1347407);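 also: luminescence of HiBiT knocked into endogenous HLA-B as interferon-induced MHC class I level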; also: potency is read from the fitted curve at half-maximal effect
# Procedure, shortened: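 A qHTS format is used: 8-point, 1:5 compound series with 46 uM top final concentration, applied alongside 4 ng/ml IFN-beta to HLA-B*08:01-HiBiT knock-in myoblasts. Luminescence is measured after 24 h treatment.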
# [3] = qHTS for inhibitors of adenylyl cyclases using a fission yeast platform: a pilot screen against the NCATS LOPAC library (AID 1347410)
# Procedure, shortened: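 Inhibition of GNAS-stimulated AC9 activity in S. pombe was inferred from derepression of a PKA-repressed fbp1-GFP reporter, measured as cytometric fluorescence after 18 h at 30C with compounds at up to 57 µM.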
# [4] = target: Protein phosphatase 1D (Homo sapiens) (UniProt O15297); assay: RapidFire Mass Spectrometry qHTS Assay for Modulators of WT P53-Induced Phosphatase 1 (WIP1) (AID 1347424);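 also: amount of dephosphorylated VEPPL-S-QETFS peptide product formed by WIP1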; also: potency is read from the fitted curve at half-maximal effect
# Procedure, shortened: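 RapidFire mass spectrometry measured dephosphorylated peptide after 5 min room-temperature reaction of 2 uM VEPPL-pS-QETFS with 10 nM WIP1 (50 mM Tris-HCl pH 7.5, 30 mM MgCl2, 0.1 mM EGTA, BSA), following 1 hr compound preincubation; 1 uM isotope-labelled product standard.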
# [5] = target: Protein phosphatase 1D (Homo sapiens) (UniProt O15297); assay: Rhodamine-PBP qHTS Assay for Modulators of WT P53-Induced Phosphatase 1 (WIP1) (AID 1347425)
# Procedure, shortened: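 WIP1 (5 nM final) was preincubated with compound for 1 hour at room temperature. It then dephosphorylated 10 uM VEPPL-pS-QETFS peptide in Tris-HCl pH 7.5 with 30 mM MgCl2. Released Pi was detected by 10 uM Rh-PBP fluorescence (ex 525/em 598 nm) read at 1-min intervals for 11 min, as delta f1 - f0.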
# [6] = Validation qHTS assay for inhibitors of Activation Induced Cytidine Deaminase (AID): UDG Counterscreen signal (AID 1347427)
# Procedure, shortened: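 Fluorescence at 560 nm excitation, 665 nm emission reports UDG signal after 250 mM NaOH (2x) addition and 30 min. Enzymes (AID 1 uM, UDG 2 U/mL, at 4/3x) preincubated 10 min with compound, then 4 h with 4x 250 nM DJC20/DJC23 substrate at room temperature.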
# [7] = target: Single-stranded DNA cytosine deaminase (Homo sapiens) (UniProt Q9GZX7); assay: Validation qHTS assay for inhibitors of Activation Induced Cytidine Deaminase (AID): AID signal (AID 1347429); also: potency is read from the fitted curve at half-maximal effect
# Procedure, shortened: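 Steps: dispense AID with UDG; pin-transfer compound up to 114 uM final; add DJC20/DJC23 substrate and hold 4 hr at room temperature; add NaOH, hold 30 min; read FRET signal (540/590 nm).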
# [8] = Primary qHTS for inhibitors of La Crosse Virus (LACV) - induced cell death in SH-SY5Y cells (AID 1508616);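 also: top concentration of the series differs between compounds; higher means more rescue of cells from virus-induced death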
# Procedure, shortened: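 SH-SY5Y, 6000 cells/well; cpd via pin tool in DMSO; LACV 0.01 MOI; 6 d 37C 5% CO2; ATPLite, 5 min RT; luminescence normalized to ±virus DMSO controls.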
# [9] = target: Calcium and integrin-binding protein 1 (Homo sapiens) (UniProt Q99828); assay: Validation qHTS for Identification of Calcium Integrin Binding protein 1 (CIB1) Competitor (AID 1508618); also: potency is read from the fitted curve at half-maximal effect
# Procedure, shortened: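 Fluorescence polarization with 1 uM CIB1-GST and 100 nM FITC-alphaIIb peptide in HEPES pH 7.4, NaCl, 5 mM CaCl2, Tween20. Compounds at up to 114 uM final, preincubated with protein 15 min; read after 15 min more at RT.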
# [10] = target: Calcium and integrin-binding protein 1 (Homo sapiens) (UniProt Q99828); assay: Primary qHTS for Identification of Calcium Integrin Binding Protein 1 (CIB1) Competitor (AID 1508620); also: potency is read from the fitted curve at half-maximal effect
# Procedure, shortened: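 CIB1-GST (1 uM final) and compound incubated 15 min at room temperature before adding FITC-alphaIIb peptide tracer (100 nM final). Competition for binding read by fluorescence polarization (ex 480, em 540) after another 15 min at room temperature.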
# [11] = Primary qHTS for small molecule stabilizers of the endoplasmic reticulum resident proteome: Secreted ER Calcium Modulated Protein (SERCaMP) assay (AID 1508630)
# Procedure, shortened: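 The SH-SY5Y reporter protocol was run at 3 concentrations up to 38.3 uM (primary) or 11 concentrations (follow-up): 16 h compound, 100 nM thapsigargin for 4 h, then extracellular luciferase luminescence.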
# [12] = qHTS to identify inhibitors of the type 1 interferon - major histocompatibility complex class I in skeletal muscle: primary screen against the NCATS Mechanism Interrogation Plate v5.0 (MIPE) Libary (AID 1347411); also: nearly all actives have a fitted effect of over 65% in size
# Procedure, shortened: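 Seed engineered human myoblasts (HLA-B HiBit) in medium without dexamethasone containing 4 ng/ml IFN-beta; after 1 hr add compound titrations (top 46 uM final). Incubate 24 hrs at 37 C, lyse 10 min with HiBiT reagent, read luminescence.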
# [13] = A High-Content qHTS Against Drug Library for the Identification of Small Molecules that Inhibit DYT1 Early Onset Primary Dystonia-Associated Cell Pathology (AID 1645839; calls by dose curve; also: series mostly up to about 46 µM)
# Procedure, shortened: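 High-content imaging quantified EGFP-TorsinA mislocalization in HEK293-derived cells inducibly expressing DYT1 mutant torsinA, after 48 h exposure to compound given together with tetracycline induction. Cell count served as a toxicity channel alongside %pathology.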
# [14] = target: Cytochrome P450 2D6 (Homo sapiens) (UniProt P10635); assay: Cytochrome P450 family 2 subfamily D member 6 (CYP2D6) small molecule antagonists: luciferase biochemical (cell-free) qHTS assay (AID 1645840; active = well fitted curve in the direction sought with a large enough effect in the repeat runs; an effect the other way counts as inactive or inconclusive; also: nearly all actives have a fitted effect of over 55% in size; also: potency is read from the fitted curve at half-maximal effect)
# Procedure, shortened: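 P450-Glo CYP2D6 system: proluciferin substrate converted by enzyme to luciferin, read by luminescence proportional to activity. Enzyme-substrate mix with compound 10 min at room temperature, then NADPH regeneration 1 h before detection reagent.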
# [15] = Confirmatory qHTS for small molecule stabilizers of the endoplasmic reticulum resident proteome: Secreted ER Calcium Modulated Protein (SERCaMP) assay (AID 1508628); also: potency is read from the fitted curve at half-maximal effect; nearly all actives have a fitted effect of over 40% in size
# Procedure, shortened: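 Reporter secretion upon ER calcium depletion (100 nM thapsigargin, 4 h, 37C) is measured as medium luminescence with coelenterazine, after 16 h compound pretreatment of SH-SY5Y-GLuc-SERCaMP cells; primary at three concentrations up to 38.3 uM, follow-up at 11 (up to 76.6 uM).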
# [16] = Counterscreen qHTS for small molecule stabilizers of the endoplasmic reticulum resident proteome: GLuc-NoTag assay (AID 1508627); also: series mostly up to about 76 µM
# Procedure, shortened: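 Counterscreen line: SH-SY5Y-GLuc-NoTag cells, treated with compound 19 hr before a 4 hr, 100 nM thapsigargin calcium depletion. Secreted Gaussia luciferase in the medium was measured by luminescence after coelenterazine was added (0.07x final), with cells unlysed.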
# [17] = target: Cytochrome P450 3A4 (Homo sapiens) (UniProt P08684); assay: Cytochrome P450 family 3 subfamily A member 4 (CYP3A4) small molecule antagonists: luciferase qHTS assay (AID 1645841; active = well fitted curve in the direction sought with a large enough effect in the repeat runs; an effect the other way counts as inactive or inconclusive; also: nearly all actives have a fitted effect of over 45% in size)
# Procedure, shortened: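 Luminescent CYP3A4 activity readout: compounds plus enzyme-substrate mix 10 min at room temperature, reaction started with NADPH regenerating system for 1 h, stopped with detection reagent, read after 20 min. Ketoconazole served as control.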
# Chain of Cytochrome P450 2D6 (Homo sapiens) (P10635 whole entry, looked up): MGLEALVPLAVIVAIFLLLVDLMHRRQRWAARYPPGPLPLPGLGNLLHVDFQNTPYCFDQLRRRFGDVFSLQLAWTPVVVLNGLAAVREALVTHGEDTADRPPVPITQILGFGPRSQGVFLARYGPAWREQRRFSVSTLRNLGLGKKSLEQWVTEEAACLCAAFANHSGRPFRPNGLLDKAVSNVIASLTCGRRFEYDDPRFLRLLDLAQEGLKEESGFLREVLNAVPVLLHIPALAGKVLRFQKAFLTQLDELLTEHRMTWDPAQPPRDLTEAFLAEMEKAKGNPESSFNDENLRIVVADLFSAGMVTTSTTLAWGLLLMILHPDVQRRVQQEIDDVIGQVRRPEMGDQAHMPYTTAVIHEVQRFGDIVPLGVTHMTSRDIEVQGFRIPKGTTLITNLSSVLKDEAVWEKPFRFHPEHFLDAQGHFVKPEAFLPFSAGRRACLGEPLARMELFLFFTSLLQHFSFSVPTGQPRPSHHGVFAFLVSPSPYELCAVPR
# Chain of Protein phosphatase 1D (Homo sapiens) (O15297 whole entry, looked up): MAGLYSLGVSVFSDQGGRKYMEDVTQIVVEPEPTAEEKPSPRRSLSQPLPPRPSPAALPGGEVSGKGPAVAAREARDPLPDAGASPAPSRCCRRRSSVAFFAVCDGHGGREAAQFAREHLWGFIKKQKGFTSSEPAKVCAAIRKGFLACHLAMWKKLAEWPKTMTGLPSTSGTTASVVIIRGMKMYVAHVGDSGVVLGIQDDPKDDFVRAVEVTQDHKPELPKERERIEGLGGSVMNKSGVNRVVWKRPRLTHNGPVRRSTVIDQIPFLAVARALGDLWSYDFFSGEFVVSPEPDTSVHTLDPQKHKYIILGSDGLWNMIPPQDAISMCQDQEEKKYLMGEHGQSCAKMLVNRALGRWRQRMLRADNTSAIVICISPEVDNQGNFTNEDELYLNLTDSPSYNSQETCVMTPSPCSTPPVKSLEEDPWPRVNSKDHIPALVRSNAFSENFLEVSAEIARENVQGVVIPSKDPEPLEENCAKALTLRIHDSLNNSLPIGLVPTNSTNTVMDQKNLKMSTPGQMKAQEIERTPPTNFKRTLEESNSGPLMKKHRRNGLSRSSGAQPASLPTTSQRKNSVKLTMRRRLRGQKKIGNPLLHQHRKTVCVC
# Chain of Calcium and integrin-binding protein 1 (Homo sapiens) (Q99828 whole entry, looked up): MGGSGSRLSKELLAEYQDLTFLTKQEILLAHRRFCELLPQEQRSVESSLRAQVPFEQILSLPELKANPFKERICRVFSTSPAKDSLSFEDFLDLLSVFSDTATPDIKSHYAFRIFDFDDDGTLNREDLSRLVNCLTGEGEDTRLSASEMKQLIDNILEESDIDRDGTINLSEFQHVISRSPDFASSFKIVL
# Chain of Single-stranded DNA cytosine deaminase (Homo sapiens) (Q9GZX7 whole entry, looked up): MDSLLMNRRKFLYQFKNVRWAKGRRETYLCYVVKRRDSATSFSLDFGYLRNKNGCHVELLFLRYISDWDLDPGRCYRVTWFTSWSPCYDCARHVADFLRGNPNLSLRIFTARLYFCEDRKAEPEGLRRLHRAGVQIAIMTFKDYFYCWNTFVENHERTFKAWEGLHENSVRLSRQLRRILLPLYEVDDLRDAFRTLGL
# Chain of Cytochrome P450 3A4 (Homo sapiens) (P08684 whole entry, looked up): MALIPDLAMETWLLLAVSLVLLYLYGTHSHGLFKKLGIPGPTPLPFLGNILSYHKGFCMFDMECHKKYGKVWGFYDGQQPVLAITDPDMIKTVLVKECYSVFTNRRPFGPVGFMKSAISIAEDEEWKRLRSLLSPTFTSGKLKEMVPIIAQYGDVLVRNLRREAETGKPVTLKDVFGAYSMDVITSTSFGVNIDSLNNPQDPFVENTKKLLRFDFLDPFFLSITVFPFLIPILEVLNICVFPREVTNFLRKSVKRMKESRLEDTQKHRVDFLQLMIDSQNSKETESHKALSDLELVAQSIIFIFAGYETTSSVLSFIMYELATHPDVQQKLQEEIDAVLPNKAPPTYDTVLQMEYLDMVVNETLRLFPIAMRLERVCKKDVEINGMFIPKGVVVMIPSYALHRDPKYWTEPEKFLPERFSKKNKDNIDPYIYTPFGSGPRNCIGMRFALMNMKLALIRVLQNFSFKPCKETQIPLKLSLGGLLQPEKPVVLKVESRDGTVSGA
Compound,Potency [1],Potency [2],outcome [3],Potency [4],outcome [5],Potency [6],Potency [7],Potency [8],Potency [9],Potency [10],Potency [11],Potency [12],Potency [13],Potency [14],Potency [15],Potency [16],outcome [17]
COc1cc2nc(N(C)CCCNC(=O)C3CCCO3)nc(N)c2cc1OC (stereo not drawn),inactive,inactive,inactive,inactive,inactive,inactive,inactive,inactive,inactive,inactive,inactive,,,,,,
CC1COc2c(N3CCN(C)CC3)c(F)cc3c(=O)c(C(=O)O)cn1c23 (stereo not drawn),inactive,inactive,inactive,inactive,inactive,,,inactive,,,inactive,inactive,inactive,inactive,,,
CC[N+](CC)(CC)CCOc1cccc(OCC[N+](CC)(CC)CC)c1OCC[N+](CC)(CC)CC,inactive,inactive,inactive,inactive,inactive,inactive,inactive,inactive,,,inactive,inactive,inactive,inactive,,,
Clc1ccc2nsnc2c1NC1=NCCN1,inactive,inactive,inactive,inactive,inactive,inactive,inactive,inactive,,,inactive,inactive,inactive,17.4 µM (active),,,
CN(Cc1cnc2nc(N)nc(N)c2n1)c1ccc(C(=O)N[C@@H](CCC(=O)O)C(=O)O)cc1,inactive,inactive,inactive,inactive,inactive,inactive,inactive,inactive,,inactive,inactive,inactive,inactive,inactive,,,
Cc1cn([C@H]2C=C[C@@H](CO)O2)c(=O)[nH]c1=O,inactive,inactive,inactive,inactive,inactive,inactive,inactive,inactive,inactive,inactive,inactive,,inactive,inactive,,,
O=c1[nH]cc(F)c(=O)[nH]1,inactive,inactive,inactive,inactive,inactive,inactive,inactive,inactive,inactive,inactive,inactive,inactive,inactive,inactive,,,
O=C(CCCN1CCC(O)(c2ccc(Cl)cc2)CC1)c1ccc(F)cc1,inactive,inactive,inactive,inactive,inactive,inactive,inactive,inactive,inactive,inactive,,,,,,,
CC(C)(C)C(=O)Oc1ccc(S(=O)(=O)Nc2ccccc2C(=O)NCC(=O)O)cc1,inactive,inactive,inactive,inactive,inactive,,,inactive,inactive,inactive,inactive,inactive,inactive,inactive,,,
Nc1ccn([C@H]2CC[C@@H](CO)O2)c(=O)n1,inactive,inactive,inactive,inactive,inactive,inactive,inactive,inactive,inactive,inactive,inactive,,inactive,inactive,,,
Cc1ccc(C(=O)Nc2ccc(S(=O)(=O)O)c3cc(S(=O)(=O)O)cc(S(=O)(=O)O)c23)cc1NC(=O)c1cccc(NC(=O)Nc2cccc(C(=O)Nc3cc(C(=O)Nc4ccc(S(=O)(=O)O)c5cc(S(=O)(=O)O)cc(S(=O)(=O)O)c45)ccc3C)c2)c1,inactive,inactive,inactive,3.98 µM (active),,inactive,11.2 µM (active),inactive,,inactive,inactive,inactive,inactive,inactive,15.8 µM (active),,
COc1ccccc1N1CCN(CC(O)COc2cccc3ccccc23)CC1 (stereo not drawn),inactive,inactive,inactive,inactive,inactive,inactive,inactive,inactive,inactive,inactive,inactive,inactive,,0.436 µM (active),,,
O=C(c1ccc(F)cc1)C1CCN(CCn2c(=O)[nH]c3ccccc3c2=O)CC1,inactive,inactive,inactive,inactive,inactive,inactive,inactive,inactive,inactive,inactive,inactive,,inactive,,,inactive,
CC(CCc1ccc(O)cc1)NCCc1ccc(O)c(O)c1 (stereo not drawn),inactive,inactive,inactive,inactive,inactive,inactive,inactive,inactive,inactive,inactive,,,,,31.6 µM (active) and 39.8 µM (active) and 50.1 µM (active),,
CCc1cccc2c3c([nH]c12)C(CC)(CC(=O)O)OCC3 (stereo not drawn),inactive,inactive,inactive,inactive,inactive,inactive,inactive,inactive,inactive,inactive,inactive,,inactive,,,,
COc1nc(C)nc(Cl)c1NC1=NCCN1,inactive,inactive,inactive,inactive,inactive,inactive,inactive,inactive,inactive,inactive,,inactive,inactive,inactive,,,
CCN1CCCC1CNC(=O)c1cc(S(=O)(=O)CC)c(N)cc1OC (stereo not drawn),inactive,inactive,inactive,inactive,inactive,inactive,inactive,inactive,inactive,inactive,inactive,inactive,inactive,,,,inactive
CC[C@@]1(O)C(=O)OCc2c1cc1n(c2=O)Cc2cc3c(CN(C)C)c(O)ccc3nc2-1,3.55 µM (active),10.5 µM (active),inactive,inactive,inactive,,,inactive,14.1 µM (active),28.2 µM (active) and 24.1 µM (active) and 31.6 µM (active),inactive,,inactive,inactive,,,
Clc1ccc(C(c2ccccc2Cl)C(Cl)Cl)cc1 (stereo not drawn),inactive,inactive,inactive,inactive,inactive,inactive,inactive,inactive,inactive,inactive,inactive,,inactive,inactive,,,
